Inconclusive results are not listed. Calls of active or inactive are those of the source. Rule for the calls: active = hit-call score of the fitted dose curve at least 0.9, where 1 is the maximum; inconclusive = response in the unintended direction; inactive = score below 0.9.
Tested on: Japanese medaka Glucocorticoid Receptor (GR), gene 101170451
Assay: ATG_jmGR_EcoTox2: Attagene TRANS-FACTORIAL EcoTox-2 HepG2 Assay for Japanese medaka Glucocorticoid Receptor (GR)
Description: ATG_EcoTox2 is a cell-based, multiplexed assay created by modifying the existing Attagene TRANS-FACTORIAL system to include a panel of nuclear receptors from some or all the following species: human (Homo sapiens), african clawed frog (Xenopus laevis), rainbow trout (Oncorhynchus mykiss), japanese medaka (Oryzias latipes), and zebrafish (Danio rerio). The ECOTOX2-FACTORIAL format uses HepG2, a human liver cell line, with measurements taken at 24 hours after chemical dosing in a 24-well plate. ATG_jmGR_EcoTox2 is one of 29 assay components calculated in the ATG_EcoTox2 assay. It is designed to make measurements of mRNA induction, a form of inducible reporter, as detected with fluorescence intensity signals by Reverse transcription polymerase chain reaction (RT-PCR) and Capillary electrophoresis technology.The assay endpoint ATG_jmGR_EcoTox2 was analyzed in the positive analysis fitting direction relative to DMSO as the negative control and baseline of activity. Using a type of inducible reporter, measures of mRNA for gain-of-signal activity can be used to understand the reporter gene at the transcription factor-level as they relate to the gene for glucocorticoid receptor. Furthermore, this assay endpoint can be referred to as a primary readout, because this assay has produced multiple assay endpoints where this one serves a reporter gene function. […]

Structure (SMILES)	outcome
CCCCOCN(C(=O)CCl)c1c(CC)cccc1CC	inactive
O=P(Oc1ccccc1)(Oc1ccccc1)Oc1ccccc1	inactive

Reference: PubChem BioAssay AID2284324 (EPA ToxCast)
